# Results published in PubChem BioAssay AID2685 (National Center for Advancing Translational Sciences (NCATS), 2010).
# In all, about 320,000 compounds went through this assay and about 2,100 (0.66%) were called active. About 53% were inconclusive and are not listed. Calls follow the shape of the dose curve; as a rule, active = well fitted inhibition curve with a large enough effect in the signal ratio, with a control signal flat (not every such curve was filed as active); inconclusive = small, poorly fitted or top-dose-only effect, or effect the other way, or a change in a side signal; inactive = flat fitted curve, though single readings scatter; the % refers to the signal ratio. This excerpt belongs to a sample that is enriched for actives.
# Assay: qHTS Assay for Lipid Storage Modulators in Drosophila S3 Cells;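 as to cell number change: cells counted by Cell Tracker Red CMTPX staining in the red channel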; as to lipid storage change, negative = inhibition: % is scaled to controls: 0 for no effect and ±100 for the full control effect
# Settings: BODIPY lipid droplet fluorescence, 18-24 h, cells fed with added oleic acid; cell number change: measured here: cell count max response; series mostly up to 46.1 µM
# Summary of the method: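 Drosophila S3 cells loaded with oleic acid (400 uM, as added) and compounds at several concentrations; lipid droplets imaged by 488-nm laser-scanning cytometry, 500–530 nm intensity and object ratio to cell channel. Percent activity normalized to 20 uM Triacsin C.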
# Potency is read from the fitted curve at half-maximal effect.
SMILES,Potency,cell number change [%],"lipid storage change, negative = inhibition"
C/C(=N\N=C\c1cccc(F)c1)c1nnn(-c2nonc2N)c1C,inactive,-1.27,
COc1ccc(CNC(=O)C/C(C)=N/NC(=O)C23CC4CC(CC(C4)C2)C3)cc1,inactive,9.74,
CCN(CC)CCN1C(=O)C2C(C(=O)Nc3ccc(C(C)C)cc3)C3C=CC2(O3)C1C(=O)NC1CCCCC1 (stereo unspecified),inactive,1.35,
Cc1ccc(-n2ncc3c(=O)[nH]c(SCC(=O)N4CCCc5ccccc54)nc32)cc1,inactive,,
CC(C)Cc1nnc(NC(=O)C2CCN(C(=O)c3ccc(F)cc3)CC2)s1,inactive,,
CCC(C)NCCCOc1cc(Cl)ccc1Cl (stereo unspecified),inactive,12.7,
COc1ccc(-n2nc([N+](=O)[O-])c(=NCCc3ccc(OC)c(OC)c3)n2O)cc1,0.82 µM (active),-7.82,
CC1CCCC(C)N1C(=O)CSc1nnc(NC(=O)c2cccs2)s1 (stereo unspecified),inactive,3.67,
CC(C)c1cc(C(=O)O)c2cnn(C(C)C)c2n1,inactive,-20.5,
O=C(C1CCN(S(=O)(=O)c2ccccc2F)CC1)N1CCN(Cc2ccc3c(c2)OCO3)CC1,inactive,-10.8,
CC(NC(=O)CN(c1ccc(Cl)cc1)S(C)(=O)=O)c1ccccc1 (stereo unspecified),inactive,17.6,
O=C(Cc1c(Sc2ccccc2)c2ccccc2n1Cc1ccccc1)NCCO,13 µM (active),,
CC1CCCN(C(=O)CNC(=O)c2sc3ccccc3c2Cl)C1 (stereo unspecified),,11.4,0.306% [at 0.0737 µM] (inactive)
CC(C)(C)C(=O)COC(=O)c1ccc2c(c1)C(=O)N(Cc1ccco1)C2=O,0.259 µM (active),2.14,
COc1ccc(CCNC(=O)COc2ccc(S(=O)(=O)NC3CCCCC3)cc2Cl)cc1OC,8.2 µM (active),-27.7,
Cc1ccc(-c2nnc(SCC(=O)NC3CC3)o2)cc1,29.1 µM (active),10.3,
COc1cc(/C=C2/SC(=S)N(CCC(=O)Nc3ccccc3)C2=O)cc(OC)c1OC,1.84 µM (active),,
CC(C)(C)c1cc(C(=O)NNc2ccc(OC(F)(F)F)cc2)n(Cc2ccccc2)n1,inactive,8.19,
COCCCn1c(SCC(=O)Nc2ccc(C)cc2)nc2ccccc2c1=O,inactive,-12.3,
Cc1cccc(NC(=S)NN2CCN(C)CC2)c1C,inactive,19.2,
COC(=O)c1cc(C(=O)Nc2cccc(C)n2)cc([N+](=O)[O-])c1,inactive,,
COc1ccc(CCNC(=O)CCOc2cc(C)ccc2C)cc1OC,inactive,-23.2,
O=C(c1cccc2ccccc12)N1CCCCC1,8.2 µM (active),-5.25,

SMILES,Potency,cell number change [%],"lipid storage change, negative = inhibition"
Cc1ncoc1C(=O)N1CCCC(C(=O)c2cccc3ccccc23)C1 (stereo unspecified),inactive,6.72,
CCC(C)NC(=O)C1c2ccccc2C(=O)N1Cc1cc(OC)ccc1OC (stereo unspecified),inactive,8.31,
CCC(Sc1nc2ccccc2c(=O)[nH]1)C(=O)O (stereo unspecified),inactive,-2.97,
O=C(CN1C(=O)/C(=C/c2ccc(F)cc2)SC1=S)NC1CCS(=O)(=O)C1 (stereo unspecified),inactive,-19.3,
O=C(NC(Cc1ccccc1)C(=O)O)C1CCCCC1 (stereo unspecified),inactive,-3.98,
COc1ccc(S(=O)(=O)Oc2ccccc2C(=S)N2CCOCC2)cc1,1.46 µM (active),-29.9,
Cc1ccc(C)c(NC(=S)NCC(c2ccccc2)N(C)C)c1 (stereo unspecified),inactive,,
C=Cc1ccc(C(=O)N2CCCC(CCC(=O)N3CCN(c4ccccn4)CC3)C2)cc1 (stereo unspecified),inactive,-2.91,
CC(=O)c1c(C)[nH]c(C(=O)Nc2ccccn2)c1C,29.1 µM (active),-7.6,
Cc1cccc(CS(=O)(=O)c2ncc(Cl)c(C(=O)Nc3c(C)cccc3C)n2)c1,inactive,14.9,
O=C(N/N=C/c1cccc2ccccc12)c1cccc(F)c1,11.2 µM (active),-0.111,
COc1cccc(NC(C)(C)c2nnnn2-c2c(C)cccc2C)c1,inactive,12.6,
O=C(COC(=O)c1ccc(S(=O)(=O)NCc2ccco2)cc1)NC1CCCCC1,inactive,0.997,
COc1ccccc1CNC(=O)[C@@H]1CCCN1S(=O)(=O)c1ccc(Cl)cc1,inactive,-7.14,
O=C(CN1C(=O)NC2(CCCC2)C1=O)Nc1ccccc1F,inactive,-18,
CCOC(=O)C(N)CSC1CC(=O)N(c2ccc(OCC)cc2)C1=O (stereo unspecified),inactive,8.77,
C[C@H](NC(=O)c1nc[nH]c1C(=O)N(C)Cc1ccccc1)C(=O)OC(C)(C)C,0.651 µM (active),20.3,
CC(Oc1ccccc1)c1nnc(N)s1 (stereo unspecified),inactive,14.9,
COC(=O)c1ccccc1NC(=O)CCNC(=O)Cn1cnc2ccccc2c1=O,inactive,-2.73,
COc1cc(NC(=O)c2ccc3nsnc3c2)cc(OC)c1OC,inactive,3.44,
Cc1c(C)c2c(OCC(=O)NCc3ccco3)cc3c(c2oc1=O)CCC(C)(C)O3,inactive,6.15,
CCc1c(C)sc(NC(=O)C2CC2)c1C(=O)OC(C)C,1.3 µM (active),-47.8,
CCN(CC)S(=O)(=O)c1cccc(NC(=O)c2ccc(SC)cc2OC)c1,inactive,22.2,

SMILES,Potency,cell number change [%],"lipid storage change, negative = inhibition"
CCn1c(=O)c(C(=O)NCc2ccccc2OC)c(O)c2ccccc21,inactive,3.38,
N=c1c(C(=O)NC2CCCC2)cc2c(=O)n3ccccc3nc2n1C1CCCC1,inactive,-15.6,
Cc1cccc(NC(=O)NNC(=O)c2ccc(C)c([N+](=O)[O-])c2)c1,inactive,11.9,
Cc1cccc(NC(=O)c2ccc3c(=O)n(CC4CCCO4)c(=S)[nH]c3c2)c1 (stereo unspecified),2.91 µM (active),0.855,
Cc1ccc(CNC(=O)CCNS(=O)(=O)c2ccc(C)cc2)cc1,inactive,-14.3,
Cc1ccccc1C(=O)NC1CCN(CC(=O)NCc2ccc(F)cc2)CC1,inactive,9.44,
O=C(CN1C(=O)COc2ccccc21)Nc1ccc2c(c1)OCCO2,inactive,3.43,
Cn1c(=O)c2c(nc(NCCCO)n2CCc2ccccc2)n(C)c1=O,inactive,-21.6,
NC(=O)CNC(=O)c1cccc(Cl)c1,inactive,1.9,
CC1(C)CC2CC(C)(CN2C(=O)Cc2ccccc2)C1 (stereo unspecified),inactive,-11.2,
O=C(/C=C/c1ccccc1)NC(NC(=S)Nc1cc(Cl)ccc1Cl)C(Cl)(Cl)Cl (stereo unspecified),16.4 µM (active),-23.7,
CCOc1ccccc1N(CC(=O)Nc1ccccc1C(=O)N1CCCC1)S(C)(=O)=O,inactive,-13.5,
COc1ccc(NC(=O)Cn2cnc3c(nnn3-c3ccc(C)cc3)c2=O)cc1,,-12.8,-12.6% [at 9.22 µM] (inactive)
Cc1ccc(S(=O)(=O)c2c(O)c3ccc(C(=O)O)cc3[nH]c2=O)cc1,11.6 µM (active),-5.9,
COc1ccc(NC(=O)c2ccc(S(=O)(=O)N3CCCCC3)cc2)c(OC)c1,inactive,-34.1,
CCOc1cc(C(=O)OCC(=O)N(C)c2ccccc2)cc(OCC)c1OCC,inactive,9.01,
Cc1nn(CC(=O)Nc2ccc(Cl)c(S(=O)(=O)N(C)C)c2)c(C)c1[N+](=O)[O-],0.58 µM (active),-5.49,
CCC(=O)Nc1ccc(NC(=O)c2ccccc2Cl)nc1,inactive,7.43,
CCOC(=O)c1nn(-c2ccc(C)c(C)c2)c(=O)c(C#N)c1C,inactive,-19.4,
O=C1NC(c2ccc(Cl)cc2)Nc2ccccc21 (stereo unspecified),inactive,-23.5,
CC(=O)c1ccc(N2CCN(C(=O)Nc3ccc(F)cc3F)CC2)cc1,inactive,18.2,
O=C(Nc1cccc(C(F)(F)F)c1)c1cccnc1N1CCCC1,inactive,,
CCCCn1c(=O)[nH]c(=O)c2c1nc(-c1ccc(OCC)cc1)n2CC,inactive,-8.47,

SMILES,Potency,cell number change [%],"lipid storage change, negative = inhibition"
CCC(=O)Nc1cc(=O)[nH]c2ncnn12,inactive,-14.7,
O=C(NC1CCCCC1)C1Cc2ccccc2CN1S(=O)(=O)c1ccc(F)cc1 (stereo unspecified),inactive,-3.73,
Cc1cc(C)c(C#N)c(SCCN2CCCCC2)n1,inactive,-24.3,
O=C(Nc1cccc(-c2csc(Nc3cccc(C(F)(F)F)c3)n2)c1)c1cc([N+](=O)[O-])cc(C(F)(F)F)c1,inactive,-14.2,
CCOC(=O)c1cc(C)n(S(=O)(=O)c2ccc(C)cc2)c1C,inactive,-10.7,
COCC1CCN(Cc2nc(-c3ccc(OC)cc3)no2)CC1,inactive,9.88,
O=C(Nc1ccc(N2CCN(C(=O)c3ccco3)CC2)cc1)c1ccco1,inactive,25.3,
COCC(C)NS(=O)(=O)c1ccc(C(=O)NCCCn2ccc3ccccc32)cc1 (stereo unspecified),inactive,-2.38,
O=C(c1c(F)cccc1F)N1CCCC1,inactive,7.6,
COc1ccc2c(c1OC)C(=O)NC(C)=C(C(=O)OC(C)(C)C)C2O (stereo unspecified),14.6 µM (active),0.147,
O=C(C1=C(O)C(=O)N(CC2CCCO2)C1c1ccccc1Cl)c1ccco1 (stereo unspecified),6.51 µM (active),-3.95,
O=C(O)C1CCCN1C(=O)Nc1ccc(F)cc1 (stereo unspecified),6.51 µM (active),1.35,
CC(C)(C)c1ccc(C(=O)NC2CCN(Cc3ccccc3)CC2)cc1,inactive,5.06,
CC(C)c1ccccc1NC(=O)c1ccc2ncsc2c1,inactive,3.81,
O=C(NCCN1C(=O)S/C(=C\c2cccnc2)C1=O)c1ccc([N+](=O)[O-])s1,inactive,0.268,
O=C1COc2ccc(S(=O)(=O)N3CCN(c4cccc(Cl)c4)CC3)cc2N1,inactive,-0.295,
CSc1ccc(CN2CCCC(N3CCN(c4ccccc4)CC3)C2)cc1 (stereo unspecified),inactive,-9.94,
Cc1ccc(N(CC(=O)NC2CCCCC2)S(=O)(=O)c2c(C)nn(C)c2C)cc1,inactive,5.73,
CSc1nnc(C)c(=O)n1COC(=O)COc1ccc(Cl)cc1,inactive,11.4,
CCCNC(=O)c1cccc(Br)c1,inactive,,
Cc1c(C(=O)N2CCN(S(=O)(=O)c3cc(F)ccc3F)CC2)oc2ccccc12,inactive,-12.2,
O=C1CC(C(=O)Nc2cc(Cl)ccc2Cl)n2ncnc2N1 (stereo unspecified),,-2.1,6.51% [at 9.22 µM] (inactive)
C=CCN1CC(=O)N2C(C)c3[nH]c4ccccc4c3C[C@H]2C1=O (stereo partly specified),inactive,1.11,
